PubChem BioAssay (NCATS)
Where “and” joins values, the source holds several entries; their conditions need not be identical. Equal values may be shown once. Inconclusive results are not listed. Calls of active or inactive are those of the source. Unless noted, the call rests on the fitted dose curve.

Key:
[1] = biological target: Estrogen receptor (Homo sapiens) (UniProt P03372); test: qHTS assay for small molecule antagonists of estrogen receptor alpha signaling (AID 588513; active means well fitted curve in the direction sought with a large enough effect in the signal ratio, with a control signal flat, not every such curve was filed as active; the % refers to the signal ratio; further: on the % scale 0 is the no-effect control and ±100 the full control effect)
Outline: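 Fluorescence from CCF4 substrate after 2 h at room temperature gave reporter activity; cells had been exposed to compound and 0.5nM 17-beta-estradiol for 18 h at 37 C. Hill-equation fitting yielded IC50 and maximal response.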

[2] = biological target: Estrogen receptor (Homo sapiens) (UniProt P03372); test: qHTS assay for small molecule agonists of estrogen receptor alpha signaling (AID 588514); further: nearly all actives have a fitted effect of over 70% in size; further: potency means the concentration at half of the fitted maximal effect;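 on activation: 0% = vehicle only and 100% = reference agonist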
Outline: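 Read-out: CCF4 fluorescence from a beta-lactamase reporter in ER-alpha-UAS-bla HEK 293 cells after 18 hrs of compound exposure at 37 C. Normalized to 20 nM 17-beta-estradiol (100%) and DMSO (0%).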

[3] = biological target: Peroxisome proliferator-activated receptor delta (Homo sapiens) (UniProt Q03181); test: qHTS assay for small molecule agonists of peroxisome proliferator-activated receptor delta signaling (AID 588534);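 further: 0% = DMSO basal wells and 100% = positive control agonist at 10 µM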
Outline: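 Titration series tested in agonist mode on beta-lactamase reporter cells; 18 hrs at 37 C after a 5 hr pre-incubation. Readout: CCF4 fluorescence, 2 hrs RT. Hill equation gives EC50 and maximal response.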

[4] = biological target: Peroxisome proliferator-activated receptor gamma (Homo sapiens) (UniProt P37231); test: qHTS assay for small molecule agonists of peroxisome proliferator-activated receptor gamma signaling (AID 588536; active means well fitted curve in the direction sought with a large enough effect in the signal ratio, with a control signal flat, not every such curve was filed as active; the % refers to the signal ratio;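 further: 0% = DMSO basal wells and 100% = rosiglitazone at 2 µM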)
Outline: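 Using GeneBLAzer HEK293 cells, response was quantified by CCF4 fluorescence and normalized between basal DMSO (0%) and rosiglitazone 2 uM (100%); curves yielded half-maximal stimulation concentration and efficacy.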

[5] = biological target: Vitamin D3 receptor (Homo sapiens) (UniProt P11473); test: qHTS assay for small molecule antagonists of vitamin D receptor signaling (AID 588541);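 further: receptor activated by calcitriol during compound treatment; series mostly up to about 77 µM; on the % scale 0 is the no-effect control and ±100 the full control effect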
Outline: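 VDR-UAS-bla HEK293T cells in 2% charcoal-stripped FBS were stimulated with 1-alpha,25-dihydroxyvitamin D3 (3 nM final) plus compound for 16 h at 37 C. The beta-lactamase CCF4 readout was normalized to 50 nM agonist and DMSO, and Hill fits gave IC50.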

[6] = biological target: Vitamin D3 receptor (Homo sapiens) (UniProt P11473); test: qHTS assay for small molecule agonists of vitamin D receptor signaling (AID 588543);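 further: 0% = DMSO basal and 100% = reference agonist control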
Outline: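 Reporter cells (HEK293T, VDR-UAS-bla) were seeded in medium with 2% charcoal-stripped serum and incubated 5 h, then compounds in concentration series were added for 16 h at 37 °C. Stimulation was scaled between DMSO basal and 50 nM 1α,25-dihydroxyvitamin D3.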

[7] = qHTS assay for small molecule agonists of retinoid X receptor alpha signaling (AID 588544); settings: HEK293T RXRa-UAS-bla, beta-lactamase reporter, 18 h; 530 nm emission
[8] = biological target: Thyroid hormone receptor beta (Homo sapiens) (UniProt P10828); test: qHTS assay for small molecule agonists of thyroid hormone receptor beta signaling (AID 588545);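 further: 0% = DMSO only and 100% = 10 nM T3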
Outline: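 Efficacy and EC50 values derive from Hill fits of qHTS titration data, normalized to 10 nM T3 and DMSO-only wells. HEK 293 reporter cells were stimulated for 18 hrs at 37 C, with beta-lactamase activity measured by CCF4 fluorescence.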

[9] = qHTS assay for small molecule antagonists of retinoid X receptor alpha signaling (AID 588546; active means well fitted inhibition curve with a large enough effect in the signal ratio, with a control signal flat, not every such curve was filed as active; the % refers to the signal ratio;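 further: cells stimulated with 9-cis-retinoic acid as agonist; on the % scale 0 is the no-effect control and ±100 the full control effect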); settings: HEK293T RXRa-UAS-bla, beta-lactamase ratio, antagonist mode; measured here: W530 green channel, cytotoxicity proxy
Outline: (§1)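 Beta-lactamase reporter inhibition, read as CCF4 fluorescence ratio (ex 405, em 460/530 nm) after 2 h at RT. HEK293T UAS-bla cells, 2500/well, were stimulated with 9-cis-RA at 500 or 100 nM final alongside test compound for 18 h at 37 C.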

[10] = biological target: Retinoic acid receptor RXR-alpha (Homo sapiens) (UniProt P19793); test: as above; settings: HEK293T RXRa-UAS-bla, beta-lactamase ratio, antagonist mode
Outline: as §1

[11] = qHTS assay for small molecule activators of the p53 signaling pathway (AID 651743; active means well fitted activation curve with a large enough effect in the signal ratio, not every such curve was filed as active; the % refers to the signal ratio; further: series mostly up to about 92 µM; % of control where 0% means no effect); settings: HCT-116 p53RE-bla, beta-lactamase FRET ratio, 16 h; activation: stronger effect = higher value
Outline: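 Reporter: beta-lactamase driven by p53 response elements, stably integrated in HCT-116 cells. Cells seeded at 4,000/well, 5 h preincubation, compound (DMSO) 16 h at 37 C; B/G FRET substrate 2 h RT; fluorescence intensity read.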

[12] = qHTS assay for environmental chemicals that activate the Aryl hydrocarbon Receptor (AhR) signaling pathway (AID 651777; active means well fitted curve in the direction sought with a large enough effect; an effect the other way counts as inactive or inconclusive; further: % of control where 0% means no effect; nearly all actives have a fitted effect of over 15% in size); settings: 1A2-DRE human hepatoma cells, luciferase, 24 h; activation: stronger effect = higher value
Outline: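 Stable CYP1A2 promoter/DRE-luciferase human hepatoma line treated 24 hr; One-Glo luminescence, 30 min RT.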

[13] = biological target: Peroxisome proliferator-activated receptor alpha (Homo sapiens) (UniProt Q07869); test: qHTS assay for small molecule agonists of the peroxisome proliferator-activated receptor alpha (PPARalpha) signaling pathway (AID 651778; active means well fitted curve in the direction sought with a large enough effect; an effect the other way counts as inactive or inconclusive; further: % of control where 0% means no effect); settings: PathHunter PPARalpha complementation, chemiluminescence, 6 h; max response: stronger effect = higher value
Outline: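 Enzyme-fragment complementation assay in which ligand-bound PPARalpha translocates and forms an active enzyme that generates chemiluminescence. Cells were plated overnight, exposed to compound for 6 hr at 37 C, and then given detection reagent for 60 min at room temperature.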

[14] = qHTS assay for small molecule agonists of the antioxidant response element (ARE) signaling pathway measured by Nrf2-dependant transcriptional activity (AID 720636; active means well fitted curve in the direction sought with a large enough effect in the repeat runs; an effect the other way counts as inactive or inconclusive;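 further: HepG2 cells with an ARE-driven luciferase reporter; % of control where 0% means no effect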)
Outline: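 Reporter gene assay, HepG2 ARE-luc: 16 hr compound, 37 C, 5% CO2; read-out luciferase luminescence.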

[15] = qHTS assay for small molecule agonists of the antioxidant response element (ARE) signaling pathway measured by Nrf2-dependant transcriptional activity - cell viability counter screen (AID 720653; active means well fitted curve in the direction sought with a large enough effect in the repeat runs; an effect the other way counts as inactive or inconclusive; further: on the % scale 0 is the no-effect control and ±100 the full control effect); settings: ARE-bla HepG2 viability, CellTiter-Glo ATP luminescence, 16 h; max response: stronger effect = lower value
Outline: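 ARE-bla HepG2 cells treated with compounds for 16 h at 37C; this counter screen measures viability as intracellular ATP by CellTiter-Glo luminescence after 30 min at room temperature.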

[16] = qHTS assay for cell viability of HEK293 cells (AID 743288; active means well fitted curve in the direction sought with a large enough effect; an effect the other way counts as inactive or inconclusive; further: on the % scale 0 is the no-effect control and ±100 the full control effect; nearly all actives have a fitted effect of over 50% in size); settings: ATP luminescence (CellTiter-Glo), 18 h; max response: stronger effect = lower value
Outline: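 Viable-cell counts were inferred from luciferase-based ATP content in HEK293 cells seeded at 2,000/well, pre-incubated ≥5 h, then dosed with DMSO-solubilised compounds for 18 h at 37 C.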

[17] = qHTS assay for cell viability of the p53RE-bla HCT-116 cell line (AID 743292; active means well fitted curve in the direction sought with a large enough effect; an effect the other way counts as inactive or inconclusive; further: on the % scale 0 is the no-effect control and ±100 the full control effect; nearly all actives have a fitted effect of over 55% in size)
Outline: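 Readout: CellTiter-Glo luminescence after 30 min RT. Treatment: compounds in DMSO, 16 h, 37 C. Cells: CellSensor p53RE-bla HCT-116, 4,000/well, preincubated 5 h.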

[18] = biological target: Glucocorticoid receptor (Homo sapiens) (UniProt P04150); test: qHTS assay for small molecule agonists of glucocorticoid receptor signaling (AID 588532; active means well fitted curve in the direction sought with a large enough effect in the signal ratio, with a control signal flat; the % refers to the signal ratio;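 further: 100% = dexamethasone at 0.1 µM and 0% = DMSO only wells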); settings: HeLa MMTV-bla, beta-lactamase ratio, agonist, 18 h; activation: stronger effect = higher value, percent of dexamethasone control, DMSO zero
Outline: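 MMTV-bla HeLa beta-lactamase reporter cells in 1% charcoal/dextran FBS medium, compounds up to 92 uM for 18 h at 37 C, CCF4 readout; normalized to 0.1 uM dexamethasone (100%), EC50 and efficacy from Hill fits.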

[19] = qHTS assay for small molecule activators of the nuclear factor-kappa B (NF-kB) signaling pathway (AID 651749; active means well fitted activation curve with a large enough effect in the signal ratio; the % refers to the signal ratio; further: series mostly up to about 77 µM; % of control where 0% means no effect); settings: NF-kB-bla ME-180 cells, beta-lactamase FRET ratio, 16 h; activation: stronger effect = higher value
Outline: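 NF-kB-bla ME-180 cells, 2,000/well; 23 nL compound or DMSO pinned; 16 hr, 37C/5% CO2; beta-lactamase FRET read-out.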

Peroxisome proliferator-activated receptor delta (Homo sapiens), sequence (Q03181 whole entry, looked up): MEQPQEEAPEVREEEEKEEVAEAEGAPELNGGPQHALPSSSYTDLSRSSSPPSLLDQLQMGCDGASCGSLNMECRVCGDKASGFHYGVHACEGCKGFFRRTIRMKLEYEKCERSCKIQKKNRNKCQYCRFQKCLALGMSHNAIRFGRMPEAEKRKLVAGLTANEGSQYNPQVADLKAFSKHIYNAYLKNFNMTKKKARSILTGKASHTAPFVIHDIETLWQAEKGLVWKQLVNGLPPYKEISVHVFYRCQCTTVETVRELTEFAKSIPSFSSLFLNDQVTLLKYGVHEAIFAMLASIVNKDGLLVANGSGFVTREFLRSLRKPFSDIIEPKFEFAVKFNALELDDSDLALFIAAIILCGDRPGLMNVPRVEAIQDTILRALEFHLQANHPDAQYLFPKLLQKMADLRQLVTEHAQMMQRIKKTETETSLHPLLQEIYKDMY
Retinoic acid receptor RXR-alpha (Homo sapiens), sequence (P19793 whole entry, looked up): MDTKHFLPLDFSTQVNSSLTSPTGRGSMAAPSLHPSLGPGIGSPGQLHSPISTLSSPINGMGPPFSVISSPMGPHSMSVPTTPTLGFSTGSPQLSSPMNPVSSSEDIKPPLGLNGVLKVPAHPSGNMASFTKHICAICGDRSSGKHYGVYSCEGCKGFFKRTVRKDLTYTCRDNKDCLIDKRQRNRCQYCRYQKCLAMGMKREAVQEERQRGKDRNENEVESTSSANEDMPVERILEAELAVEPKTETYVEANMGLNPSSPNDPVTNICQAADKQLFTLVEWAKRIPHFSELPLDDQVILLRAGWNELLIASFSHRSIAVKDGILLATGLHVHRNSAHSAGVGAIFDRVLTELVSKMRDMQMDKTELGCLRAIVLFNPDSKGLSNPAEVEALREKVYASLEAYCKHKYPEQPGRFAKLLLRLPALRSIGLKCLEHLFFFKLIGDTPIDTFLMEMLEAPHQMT
Estrogen receptor (Homo sapiens), sequence (P03372 whole entry, looked up): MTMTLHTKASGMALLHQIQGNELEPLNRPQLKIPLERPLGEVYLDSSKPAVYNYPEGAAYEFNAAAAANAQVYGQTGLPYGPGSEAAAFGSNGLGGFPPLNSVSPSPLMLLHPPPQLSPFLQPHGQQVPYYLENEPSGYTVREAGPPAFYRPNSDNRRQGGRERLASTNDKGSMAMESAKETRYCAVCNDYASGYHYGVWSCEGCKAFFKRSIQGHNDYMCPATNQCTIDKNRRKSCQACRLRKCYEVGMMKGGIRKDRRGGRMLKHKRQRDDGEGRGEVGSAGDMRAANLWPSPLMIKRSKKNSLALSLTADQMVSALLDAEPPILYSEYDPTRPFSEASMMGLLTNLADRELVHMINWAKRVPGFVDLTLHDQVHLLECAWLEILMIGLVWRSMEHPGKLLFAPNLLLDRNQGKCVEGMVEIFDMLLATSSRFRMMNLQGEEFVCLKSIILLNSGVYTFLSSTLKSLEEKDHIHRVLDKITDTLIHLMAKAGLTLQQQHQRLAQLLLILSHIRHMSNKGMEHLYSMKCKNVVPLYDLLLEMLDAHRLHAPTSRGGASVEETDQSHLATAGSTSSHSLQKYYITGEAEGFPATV
Peroxisome proliferator-activated receptor alpha (Homo sapiens), sequence (Q07869 whole entry, looked up, the tested form may be a part): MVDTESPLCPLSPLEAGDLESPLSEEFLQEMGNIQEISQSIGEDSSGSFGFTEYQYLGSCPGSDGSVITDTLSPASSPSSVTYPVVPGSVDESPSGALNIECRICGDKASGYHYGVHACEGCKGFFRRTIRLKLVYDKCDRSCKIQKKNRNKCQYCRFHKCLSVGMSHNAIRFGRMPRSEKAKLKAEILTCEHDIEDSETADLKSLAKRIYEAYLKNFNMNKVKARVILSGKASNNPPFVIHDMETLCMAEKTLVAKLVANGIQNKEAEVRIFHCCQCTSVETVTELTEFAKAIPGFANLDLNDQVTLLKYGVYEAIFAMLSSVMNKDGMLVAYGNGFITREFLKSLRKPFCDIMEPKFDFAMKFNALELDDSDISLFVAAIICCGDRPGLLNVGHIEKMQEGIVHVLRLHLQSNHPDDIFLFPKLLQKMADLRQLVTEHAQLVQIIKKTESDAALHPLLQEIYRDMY
Vitamin D3 receptor (Homo sapiens), sequence (P11473 whole entry, looked up): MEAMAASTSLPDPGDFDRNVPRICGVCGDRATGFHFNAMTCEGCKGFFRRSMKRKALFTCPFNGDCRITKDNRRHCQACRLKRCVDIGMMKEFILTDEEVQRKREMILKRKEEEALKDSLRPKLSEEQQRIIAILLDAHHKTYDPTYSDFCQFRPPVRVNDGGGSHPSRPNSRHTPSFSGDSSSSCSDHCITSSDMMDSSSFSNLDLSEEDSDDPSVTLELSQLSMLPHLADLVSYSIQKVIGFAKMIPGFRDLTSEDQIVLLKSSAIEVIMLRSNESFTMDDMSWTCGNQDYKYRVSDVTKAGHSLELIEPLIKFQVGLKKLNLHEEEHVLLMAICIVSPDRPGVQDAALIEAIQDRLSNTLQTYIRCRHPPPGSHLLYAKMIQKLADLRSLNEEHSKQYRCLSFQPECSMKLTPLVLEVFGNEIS
Thyroid hormone receptor beta (Homo sapiens), sequence (P10828 whole entry, looked up): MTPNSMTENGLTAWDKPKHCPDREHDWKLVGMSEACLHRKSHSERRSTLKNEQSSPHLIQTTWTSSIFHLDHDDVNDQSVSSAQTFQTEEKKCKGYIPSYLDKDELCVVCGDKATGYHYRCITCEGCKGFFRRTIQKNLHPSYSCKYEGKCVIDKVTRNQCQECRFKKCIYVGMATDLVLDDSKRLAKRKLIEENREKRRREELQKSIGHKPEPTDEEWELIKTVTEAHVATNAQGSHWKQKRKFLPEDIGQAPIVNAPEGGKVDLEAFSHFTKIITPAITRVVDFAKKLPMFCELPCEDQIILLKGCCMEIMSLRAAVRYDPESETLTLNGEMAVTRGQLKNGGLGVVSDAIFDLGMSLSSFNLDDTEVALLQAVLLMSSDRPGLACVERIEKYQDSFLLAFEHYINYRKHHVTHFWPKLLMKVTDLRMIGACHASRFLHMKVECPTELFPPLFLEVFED
Peroxisome proliferator-activated receptor gamma (Homo sapiens), sequence (P37231 whole entry, looked up): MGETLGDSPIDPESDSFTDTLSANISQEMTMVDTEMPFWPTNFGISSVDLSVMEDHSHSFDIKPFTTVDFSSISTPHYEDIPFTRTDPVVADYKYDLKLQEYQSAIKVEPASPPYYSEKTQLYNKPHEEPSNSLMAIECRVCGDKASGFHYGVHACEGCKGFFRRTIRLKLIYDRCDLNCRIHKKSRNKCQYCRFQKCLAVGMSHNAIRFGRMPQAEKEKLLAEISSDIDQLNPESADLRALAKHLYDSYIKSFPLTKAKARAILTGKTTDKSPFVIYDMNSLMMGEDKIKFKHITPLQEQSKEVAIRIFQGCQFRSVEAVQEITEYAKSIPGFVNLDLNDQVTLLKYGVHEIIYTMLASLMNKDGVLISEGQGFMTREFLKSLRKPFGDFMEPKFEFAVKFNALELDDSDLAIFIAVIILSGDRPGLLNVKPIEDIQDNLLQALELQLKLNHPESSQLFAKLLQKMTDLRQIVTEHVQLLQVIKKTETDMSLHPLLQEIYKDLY
Glucocorticoid receptor (Homo sapiens), sequence (P04150 whole entry, looked up): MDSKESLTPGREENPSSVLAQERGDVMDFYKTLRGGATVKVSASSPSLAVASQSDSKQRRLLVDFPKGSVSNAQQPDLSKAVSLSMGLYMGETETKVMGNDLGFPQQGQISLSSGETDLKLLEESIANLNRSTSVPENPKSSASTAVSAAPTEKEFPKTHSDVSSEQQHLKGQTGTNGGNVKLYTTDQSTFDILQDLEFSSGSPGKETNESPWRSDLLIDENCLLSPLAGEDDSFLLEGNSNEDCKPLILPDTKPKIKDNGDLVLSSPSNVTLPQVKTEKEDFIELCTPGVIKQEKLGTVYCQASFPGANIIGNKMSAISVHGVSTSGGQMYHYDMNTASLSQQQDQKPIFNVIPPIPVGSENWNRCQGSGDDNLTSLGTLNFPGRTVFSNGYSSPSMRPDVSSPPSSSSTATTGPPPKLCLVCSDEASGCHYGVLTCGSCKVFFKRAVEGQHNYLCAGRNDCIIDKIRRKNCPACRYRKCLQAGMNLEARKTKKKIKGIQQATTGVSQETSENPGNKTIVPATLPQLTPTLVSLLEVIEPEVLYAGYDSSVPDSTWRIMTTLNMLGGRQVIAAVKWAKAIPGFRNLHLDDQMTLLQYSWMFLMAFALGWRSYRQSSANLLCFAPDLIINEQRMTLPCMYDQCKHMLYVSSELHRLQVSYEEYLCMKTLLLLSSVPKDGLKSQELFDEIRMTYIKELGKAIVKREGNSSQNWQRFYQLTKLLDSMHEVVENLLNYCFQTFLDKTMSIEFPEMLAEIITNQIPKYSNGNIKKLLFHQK

CCOP(=S)(S)OCC
inactive: Potency [1] | Potency [2] | outcome [3] | Potency [4] | Potency [5] | outcome [6] | Potency [8] | max response [10] -16.6% | activation [11] -1.75% | activation [12] 0.356% | max response [13] -2.08% | Potency [14] | max response [15] 2.15% | max response [16] -0.594% | Potency [17]
-7.79%: max response [7]
-11.3%: max response [9]

O=[As](O)(O)O
-3.47%: max response [9]
inactive: Potency [1] | Potency [2] | activation [18] -5.56% | outcome [3] | Potency [4] | Potency [5] | outcome [6] | Potency [8] | max response [10] -6.13% | activation [11] -0.546% | activation [19] -0.92% | activation [12] -0.386% | max response [13] 0.0106% | max response [15] -8.77% | max response [16] -4.83% | Potency [17]
-18.2%: max response [7]

O=S(=O)(c1ccc(O)cc1)c1ccc(O)cc1
-5.39%: max response [9]
inactive: Potency [1] | activation [18] -0.412% | outcome [3] | Potency [4] | Potency [5] | outcome [6] | Potency [8] | max response [10] 15.4% | activation [11] -2.48% | activation [19] -0.813% | activation [12] -1.25% | max response [13] -4.37% | Potency [14] | max response [15] -5.42% | max response [16] -8.18% | Potency [17]
active: Potency [2] 14.1 µM
-2.49%: max response [7]

NS(=O)(=O)C(F)(F)C(F)(F)C(F)(F)C(F)(F)C(F)(F)C(F)(F)C(F)(F)C(F)(F)F
-4.16%: max response [9]
inactive: Potency [1] | Potency [2] | activation [18] -2.51% | outcome [3] | Potency [8] | max response [10] -55.1% | activation [11] 13.9% | activation [19] 3.4% | activation [12] 4% | Potency [14] | max response [15] -2.62% | Potency [17]

c1cc2c3c(cccc3c1)CC2
-7.15%: max response [7]
inactive: Potency [1] | Potency [2] | outcome [3] | Potency [4] | Potency [8] | max response [10] -3.28% | activation [11] 5.25% | activation [12] 0.274% | max response [13] -0.57% | Potency [14] | max response [15] 18.9% | max response [16] -7.08% | Potency [17]
-4.84%: max response [9]

C/C(=N\NC(=O)Nc1cc(F)cc(F)c1)c1ncccc1C(=O)O
-5.57% and -1.16%: max response [9]
4% and -10.7%: max response [7]
inactive: Potency [1] | Potency [2] | activation [18] 10.9% and -10.6% | Potency [4] | Potency [5] | outcome [6] | max response [10] -18.2% and 0.0153% | activation [11] -1.04% and 1.35% | activation [19] 0.367% and -2.66% | activation [12] 0.312% and 2.08% | max response [13] 0.136% and -0.453% | Potency [14] | max response [15] -4.25% and -0.19% | max response [16] -5.69% and -3.6% | Potency [17]

CCOP(=S)(OCC)SCC(=O)NC(C)C
-3.21%: max response [7]
-8.13%: max response [9]
inactive: Potency [1] | Potency [2] | activation [18] 3% | outcome [3] | Potency [4] | Potency [5] | outcome [6] | Potency [8] | max response [10] -1.4% | activation [11] -0.0599% | activation [19] 0.608% | activation [12] 0.496% | max response [13] -4.11% | Potency [14] | max response [15] 2% | max response [16] -3.84% | Potency [17]

CCOP(=O)(OCC)SCSC(C)(C)C
inactive: Potency [1] | Potency [2] | activation [18] -2.2% | outcome [3] | Potency [4] | Potency [5] | outcome [6] | Potency [8] | max response [10] -1.69% | activation [11] -4.41% | activation [19] -3.03% | activation [12] -0.964% | max response [13] 0.241% | Potency [14] | max response [15] 4.97% | max response [16] -8.78% | Potency [17]
4.09%: max response [7]
-15.4%: max response [9]

CCOP(=O)(SC(C)CC)SC(C)CC (stereo unspecified)
-3.17%: max response [9]
-25%: max response [7]
inactive: Potency [1] | Potency [2] | activation [18] -2.32% | outcome [3] | Potency [4] | Potency [5] | outcome [6] | Potency [8] | max response [10] -13.8% | activation [11] -0.0138% | activation [19] -1.37% | activation [12] 0.937% | max response [13] -1.1% | Potency [14] | max response [15] -6.4% | max response [16] -14% | Potency [17]
